Screens as filed in PubChem.
TIM10 inh – growth inhibitors of TIM10 yeast strain; 1.4% of 330,000 active; S. cerevisiae TIM10 strain growth, BacTiter-Glo luminescence, 24 h; inhibition, % at 10 µM; AID 463195;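 active = inhibition of 40% or more at the single tested concentration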;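 also: wild-type TIM10 isogenic control strain grown at permissive 25 °C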
PfHsp90 yeast 2 – inhibits growth of yeast expressing Plasmodium falciparum Hsp90 | inhibition, % at 9.4 µM | 0.32% of 310,000 active | AID 504621 | S. cerevisiae expressing PfHsp90, BacTiter-Glo ATP, 48 h; yeast lacking PDR1 and PDR3 efflux regulators;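 active = every replicate shows inhibition above about 80%, whatever the replicate mean, limit read from the data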
tim10-1 inh – growth inhibitors of tim10-1 mutant yeast; S. cerevisiae tim10-1 ts strain growth, BacTiter-Glo, 24 h; inhibition, % at 20 µM; 2.2% of 330,000 active; AID 463190;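 active = inhibition of at least 40%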;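 also: mutant grown at 25 °C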
NALP1 inh – inhibitors of NALP1 inflammasome in yeast | S. cerevisiae NALP1/ASC/caspase-1 growth, X-gal OD620, 72 h | inhibition, % at 10 µM | 0.61% of 280,000 active | AID 2071; in the data active = inhibition mostly above about 24%, no sharp cut-off; inactive = mostly below about 32%
tim23-1 inh – growth inhibitors of tim23-1 mutant yeast; 1.3% of 330,000 active; AID 463212; inhibition, % at 20 µM; S. cerevisiae tim23-1 growth, BacTiter-Glo luminescence, 24 h;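 active = growth inhibition of the mutant yeast at or above 50%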;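 also: temperature-sensitive mutant grown at 25 °C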
NALP3 yeast inh – inhibitors of NALP3 inflammasome in yeast; Yeast reconstituted NLRP3/ASC/caspase-1, beta-gal luminescence, 24 h; inhibition, % at 10 µM; 0.39% of 330,000 active; AID 2825;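 active = inhibition of 50% or more; inactive = inhibition below 50%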
Each line names hits and unclear results; the compound was inactive in the other large screens; ! = a repeat was not active. Most compounds without a hit are left out; they make up all but 4.1% or so of the library.

O=C(/C=C/c1ccccc1)c1cc(Br)ccc(=O)c1O	PfHsp90 yeast 2 82
CC1(C)SC[C@H](C(=O)Nc2cccc(Cl)c2)N1C=O	NALP1 inh 37
CC1CCN(C(=O)CN2C(=O)NC(C)(c3ccc4ccccc4c3)C2=O)CC1 (stereo not drawn)	none (no result: NALP1 inh)
CCN(N=O)c1ccc(C=C2C=Cc3ccccc32)cc1	none (no result: TIM10 inh, tim10-1 inh, NALP1 inh, tim23-1 inh, NALP3 yeast inh)
CC1=NCCN1S(=O)(=O)c1c(C(C)C)cc(C(C)C)cc1C(C)C	NALP1 inh 28
CC(C)(C)S(=O)N1Cc2cc(CO)cc(CCO)c2[C@@H]1CCO (stereo partly drawn)	none (no result: TIM10 inh, tim10-1 inh, NALP1 inh, tim23-1 inh, NALP3 yeast inh)
CC(C)c1ccc(CN2CCN(C(=O)CCl)CC2)cc1	NALP1 inh 59 (no result: TIM10 inh, tim10-1 inh, tim23-1 inh, NALP3 yeast inh)
COc1cccc(/C=C2/CCC(CN(C)C)C2=O)c1 (stereo not drawn)	PfHsp90 yeast 2 146 (no result: TIM10 inh, tim10-1 inh, NALP1 inh, tim23-1 inh, NALP3 yeast inh)
CC(C)c1ccc(/C=C/C(=O)Nc2ccc(CN3CCOCC3)cc2)cc1	NALP1 inh 40 (no result: PfHsp90 yeast 2)
Cc1ccc(/C=C/C(=O)c2ccccc(=O)c2O)cc1C	PfHsp90 yeast 2 97 (no result: TIM10 inh, tim10-1 inh, tim23-1 inh, NALP3 yeast inh)
CC(=O)Nc1ccc(S(=O)(=O)N2CCN(Cc3cccs3)CC2)cc1	NALP1 inh 26
COc1cc2c(cc1N)-c1ccc(N)cc1C2	none (no result: TIM10 inh, tim10-1 inh, NALP1 inh, tim23-1 inh, NALP3 yeast inh)
CC(=O)OC(C)(C)C1Cc2cc3ccc(=O)oc3cc2O1 (stereo not drawn)	none
Cc1nc(NC(=O)CN2CCC(O)(c3ccc(F)cc3)CC2)sc1C	none (no result: NALP1 inh)
Cc1cc(/C=C2\SC(=S)NC2=O)c(C)n1-c1ccc(O)cc1	PfHsp90 yeast 2 97
Cc1ccc2c(=O)cc(C(F)F)oc2c1	NALP1 inh 41
Cc1cc(O)c(-c2cc(C(=O)Nc3cccnc3)[nH]n2)cc1C	NALP1 inh 37
CCn1c(SCC(=O)N2CCCC(C)C2)nnc1-c1ccc(S(=O)(=O)N2CCN(C)CC2)cc1 (stereo not drawn)	NALP1 inh 35
O=C(/C=C/Nc1ccccc1F)c1cccs1	NALP1 inh 57
CN1c2ccsc2/C(=N/NC(=O)c2c(F)cccc2F)CS1(=O)=O	none
O=C(Nc1ccc2c(c1)OCO2)c1n[nH]c(=O)c2ccccc12	none (no result: NALP1 inh)
CCCc1nnc(NC(=O)c2cc3ccccc3oc2=O)s1	NALP1 inh 40
c1ccc2c(Nc3ccc4c(c3)OCCO4)c3c(nc2c1)CCCC3	NALP1 inh 29
COC(=O)C1CCN(Cc2ccc(OCCCN3CCN(c4ccc([N+](=O)[O-])cc4)CC3)cc2)CC1	NALP1 inh 26
O=C(Cn1c(O)c(/C=C2\C=Nc3ccccc32)sc1=O)N1CCOCC1	none
O=C(Nc1nc(-c2ccccc2)c(-c2ccccc2)o1)c1ccc(F)cc1	PfHsp90 yeast 2 105
O=C(COC(=O)CNC(=O)c1ccccc1F)NC12CC3CC(CC(C3)C1)C2	none (no result: NALP1 inh)
CCC(CC)COC(=O)C1=C(C)NC(=O)NC1c1ccc(N(C)C)cc1 (stereo not drawn)	none
O=C(/C=C/Nc1ccc(F)cc1F)c1cccs1	none
COc1ccc(C2NCCc3c2[nH]c2ccccc32)cc1CSc1nc2ccccc2s1 (stereo not drawn)	NALP1 inh 57 (no result: TIM10 inh, tim10-1 inh, tim23-1 inh, NALP3 yeast inh)
CCCC(C(=O)NC1CCCC1)N(CC1CCCO1)C(=O)CNS(=O)(=O)c1ccc(F)cc1 (stereo not drawn)	none
CC(=O)c1sc(NC(=O)CN2C(=O)C3CCCCC3C2=O)nc1-c1ccccc1 (stereo not drawn)	none (no result: NALP1 inh)
COc1ccc(/C=C2\SC(N3CCCCC3)=NC2=O)cc1OC	none
O=C(CNC(=O)c1ccc(Br)o1)NCC(=O)OCc1ccccc1	none (no result: NALP1 inh)
C=C(CN(C)C)C(=O)c1cc(C)ccc1C	none (no result: TIM10 inh, tim10-1 inh, NALP1 inh, tim23-1 inh, NALP3 yeast inh)
Cc1[nH]n(-c2ccc([N+](=O)[O-])cc2)c(=O)c1C=NCC1CCCO1 (stereo not drawn)	none
O=C(Nc1nc(-c2ccccn2)cs1)C1COc2ccccc2O1 (stereo not drawn)	PfHsp90 yeast 2 103
c1ccc(-c2cn(C[C@H]3CC[C@H](Cn4cc(-c5ccccn5)nn4)O3)nn2)nc1	none
Cc1ccccc1OCC(O)Cn1c(=N)n(CCN2CCOCC2)c2ccccc21 (stereo not drawn)	NALP1 inh 43!
C[C@H]1C(=O)N(C)CCN1C(=O)c1ccccc1OC1CCN(S(C)(=O)=O)CC1	NALP1 inh 24
Cc1ccc(S(=O)(=O)N(CC(O)CN2CCOCC2)c2cccc([N+](=O)[O-])c2)cc1 (stereo not drawn)	none
O=C(Nc1cccc(C(F)(F)F)c1)Oc1ccc(Cl)c2cccnc12	PfHsp90 yeast 2 124, NALP1 inh 48 (no result: TIM10 inh, tim10-1 inh, tim23-1 inh, NALP3 yeast inh)
COc1ccc(C(CNC(=O)Cc2c(F)cccc2Cl)N2CCCCC2)cc1 (stereo not drawn)	NALP1 inh 23
COc1ccccc1OCC(=O)NCCSCc1ccc(Cl)cc1	NALP1 inh 64
COc1ccc(-c2nn(-c3ccccc3)cc2C(=O)N2CCN(S(=O)(=O)c3ccccc3[N+](=O)[O-])CC2)cc1	PfHsp90 yeast 2 99 (no result: TIM10 inh, tim10-1 inh, NALP1 inh, tim23-1 inh, NALP3 yeast inh)
CCN1/C(=C/c2ccc3cc(C)ccc3[n+]2CC)Sc2cc(C)ccc21	PfHsp90 yeast 2 94, NALP1 inh 35 (no result: TIM10 inh, tim10-1 inh, tim23-1 inh, NALP3 yeast inh)
CC(/C=C/c1ccco1)=N\NC(=O)CNc1ccc2ccccc2c1	NALP1 inh 20
Oc1ccc(Cl)cc1-c1cc(C(F)(F)C(F)F)nc(-c2ccccc2)n1	NALP1 inh 43 (no result: PfHsp90 yeast 2)
CCC(C)(C)NC(=O)Cc1ccccc1OC	NALP1 inh 41
O=C(O)c1ccc(S(=O)(=O)N2CCN(c3ccccn3)CC2)cc1	none
COc1ccc(CCn2c(-c3ccc(Cl)cc3)n[nH]c2=S)cc1OC	NALP1 inh 33
CN1/C(=C/C(=O)CSc2ccccc2C(=O)O)C(C)(C)c2ccccc21	NALP1 inh 45
O=C(N1CCN(c2ccccn2)CC1)C(Cl)(Cl)Cl	NALP1 inh 55
Cc1cc(C)c(NC(=O)C2CCCCN2C)c(C)c1 (stereo not drawn)	NALP1 inh 40
OC(COC(c1ccc(Cl)cc1)c1ccc(Cl)cc1)CN1CCN(c2ccccn2)CC1 (stereo not drawn)	NALP1 inh 45
O=C(Nc1ccncc1)c1cccc(F)c1	none
On1ccccc1=S	PfHsp90 yeast 2 107 (no result: TIM10 inh, tim10-1 inh, NALP1 inh, tim23-1 inh, NALP3 yeast inh)
O=c1c2ccccc2nc(/C=C/c2ccc([N+](=O)[O-])cc2)n1CCCO	none
Clc1ccc2c(N/N=C/c3ccc(Br)cc3)ccnc2c1	NALP1 inh 54 (no result: TIM10 inh, tim10-1 inh, tim23-1 inh, NALP3 yeast inh)
O=C(Nc1ccc(Cl)cc1)c1ccc2c(=O)n3c(nc2c1)CCCCC3	none (no result: PfHsp90 yeast 2)
